The campaign covered roughly 310,000 compounds. About 14,000 (4.5%) showed an effect of 50% or more. The effect is printed as a negative number. The list comes from a sample in which strong results are over-represented; it also holds similar structures and randomly drawn compounds.
molecular target: human ether-à-go-go-related gene (hERG) potassium channel (human, UniProt Q12809); assay: primary screen, population patch clamp on CHO cells stably expressing hERG; higher = less effect of the substance
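Further: peak tail current of the secondary pulse compared with the same well before compound.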

human ether-à-go-go-related gene (hERG) potassium channel, sequence (Q12809 whole entry, looked up): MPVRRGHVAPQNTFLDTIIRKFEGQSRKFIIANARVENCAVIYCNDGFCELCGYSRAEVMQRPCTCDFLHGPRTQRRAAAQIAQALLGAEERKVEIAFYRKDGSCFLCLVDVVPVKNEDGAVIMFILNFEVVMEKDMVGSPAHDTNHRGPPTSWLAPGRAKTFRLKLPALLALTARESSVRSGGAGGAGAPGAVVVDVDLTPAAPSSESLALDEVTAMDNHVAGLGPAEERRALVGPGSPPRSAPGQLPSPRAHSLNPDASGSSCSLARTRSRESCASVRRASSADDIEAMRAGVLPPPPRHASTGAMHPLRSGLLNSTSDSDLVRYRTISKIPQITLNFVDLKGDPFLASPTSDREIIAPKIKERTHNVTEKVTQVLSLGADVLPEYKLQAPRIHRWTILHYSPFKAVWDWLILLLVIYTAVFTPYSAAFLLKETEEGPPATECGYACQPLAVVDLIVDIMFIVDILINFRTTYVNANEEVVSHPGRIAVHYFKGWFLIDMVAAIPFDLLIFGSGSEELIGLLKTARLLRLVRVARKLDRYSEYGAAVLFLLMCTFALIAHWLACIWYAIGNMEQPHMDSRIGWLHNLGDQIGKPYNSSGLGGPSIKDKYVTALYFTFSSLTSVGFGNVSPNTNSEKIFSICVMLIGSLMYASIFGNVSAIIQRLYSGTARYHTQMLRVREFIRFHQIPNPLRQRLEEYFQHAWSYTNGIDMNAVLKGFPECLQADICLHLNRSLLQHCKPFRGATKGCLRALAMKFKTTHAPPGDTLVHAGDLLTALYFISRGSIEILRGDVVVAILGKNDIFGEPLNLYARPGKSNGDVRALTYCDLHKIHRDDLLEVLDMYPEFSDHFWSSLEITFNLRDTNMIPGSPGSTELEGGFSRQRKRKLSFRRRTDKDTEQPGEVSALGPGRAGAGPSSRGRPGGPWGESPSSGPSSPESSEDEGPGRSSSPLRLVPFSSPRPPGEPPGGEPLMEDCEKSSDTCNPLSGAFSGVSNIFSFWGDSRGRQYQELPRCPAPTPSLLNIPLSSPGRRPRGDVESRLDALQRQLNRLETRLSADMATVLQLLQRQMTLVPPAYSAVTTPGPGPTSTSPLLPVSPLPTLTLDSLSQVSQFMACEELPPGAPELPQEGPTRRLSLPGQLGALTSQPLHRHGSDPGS

SMILES	hERG current change (%, negative = inhibition) at 10uM
CN(C)c1ccc(/C=C(\NC(=O)c2ccccc2)C(=O)NCc2cccnc2)cc1	-18.9%
COc1ccc(CNC(=O)C2CCC(CNS(=O)(=O)c3cccs3)CC2)cc1 (stereo not drawn)	-18.9%
CC(=O)Nc1nnc(SCC(=O)N2C(C)CCCC2C)s1 (stereo not drawn)	12.9%
Cc1ccc(C(=O)O/N=C\c2ccc(N3CCCCC3)c([N+](=O)[O-])c2)cc1	12.8%
CNC(=O)CNC(=O)Nc1ccc(Cl)c(Cl)c1	9.11%
Cc1cccc2cc(CN(CCCO)C(=O)Nc3ccccc3Cl)c(=O)[nH]c12	5.32%
CCC(=O)Nc1cc(-c2nn(CC(=O)N3CCCCC3)c(=O)c3ccccc23)ccc1N1CCOCC1	3.05%
O=C(c1ccc([N+](=O)[O-])s1)N1CCc2ccccc2C1	13%
CCSc1ccccc1C(=O)N1CCN(c2ccccc2F)CC1	17.6%
CSc1ccc(S(=O)(=O)NCC(=O)OCC(=O)N2CCCCC2C)cc1[N+](=O)[O-] (stereo not drawn)	4.74%
O=C(O)CN1C(=O)Nc2ccc(Br)cc2C1c1ccccc1 (stereo not drawn)	-3.51%
Cc1ccc(S(=O)(=O)N2CCN(C(=O)CN3C(=O)c4ccccc4C3=O)CC2)c(C)c1	9.02%
NC(N)=N/N=C/c1c(Cl)cccc1Cl	-10.3%
CCc1ccc(NC(=O)C2CCCN2S(=O)(=O)c2ccc3c(c2)C(C)(C)C(=O)N3C)cc1 (stereo not drawn)	-51%
NCC(c1ccccc1Cl)c1c[nH]c2ccccc12 (stereo not drawn)	12.8%
Cc1cccc(C)c1NC(=O)CSc1nnnn1C	-1.61%
COc1ccc(C(=O)NC2CC2)cc1OC1CCN(Cc2cc(C)c(C)cc2C)CC1	-83.1%
CCn1nc(C(=O)N2CCN(Cc3ccc4c(c3)OCO4)CC2)c2ccccc2c1=O	-52.1%
Cn1c(CO)c(-c2ccccc2)c2cc([N+](=O)[O-])ccc21	10.2%
Cc1cc(C)c2c3c(oc2n1)C(=O)N(c1cccc(Cl)c1)CC(=O)N3	1.82%
O=C(Nc1cc(Cl)ccc1Cl)c1noc2c1CCCC2	12.4%
Cc1[nH]c(C)c(S(=O)(=O)Nc2ccccc2Cl)c1C(=O)N1CCCC1	15.7%
COc1ccc(Nc2nc(N3CCCC3)nc3ccccc23)c(OC)c1	-44.6%

SMILES	hERG current change (%, negative = inhibition) at 10uM
Cc1[nH]c2ccc(C(=O)N3CCN(C)CC3)cc2c1C	30.8%
NC(=O)C(F)(F)C12OC3C4C5CC(C6C5C3C61)C42 (stereo not drawn)	15.1%
CN1CCN(Cc2ccccc2Sc2ccccc2)CC1.O=C(O)/C=C\C(=O)O	-82%
C[C@H](CCC(=O)O)[C@H]1CC[C@H]2[C@@H]3CC[C@@H]4C[C@H](O)CC[C@]4(C)[C@H]3C[C@H](O)[C@]12C	11.8%
CCCCc1nc2ccccc2[nH]1	14.2%
COc1ccc(-c2cc3ccccc3n2CC(O)CN2CCC(C)CC2)cc1.O=C(O)C(=O)O (stereo not drawn)	-77%
Cc1ccc(C2=C(CC(=O)O)C(=O)CC2)cc1	12.1%
Cc1ccc(C(=O)N/C(=C/C=C/c2ccccc2)C(=O)NCc2ccco2)cc1	-28.9%
COc1ccc(C(=O)C2CCCN(Cc3c[nH]c4ccccc34)C2)c(OC)c1 (stereo not drawn)	-70.8%
O=C1CC(N2CCN(c3ccc(F)cc3)CC2)C(=O)N1Cc1cccs1 (stereo not drawn)	-42.5%
Nc1[nH]n2c(=O)c3c(nc2c1N=Nc1ccc(Cl)cc1)CCCC3	-8.56%
O=C(c1cc2ccccc2o1)N1CCN(C/C=C/c2ccccc2)CC1	-62.2%
CCN1CCN(Cc2ccc(OC(F)(F)F)cc2)CC1	-26.6%
CCN(CC(=O)NC1CCS(=O)(=O)C1)S(=O)(=O)c1cc(C)ccc1C (stereo not drawn)	10.2%
O=c1[nH]c2ccccc2n1C1CCN(CCCC(c2ccc(F)cc2)c2ccc(F)cc2)CC1	-77.6%
Cc1ccc(S(=O)(=O)Nc2ccccc2)cc1C(=O)N1CCCC1	-4.95%
CCOC(=O)CSc1nc2sc3c(c2c(=O)[nH]1)CC(C)(C)OC3	0.154%
O=C(Cn1ncc2c3ccccc3n(Cc3ccc(F)cc3)c2c1=O)N1CCC2(CC1)OCCO2	-67.2%
CC(=O)Nc1ccc(N2CCCC2)cc1	6.33%
CCc1nnc(NC(=O)CSc2ccc(-c3nc4ccc(C)cc4[nH]3)cn2)s1	6.54%
COc1cccc(CNCc2ccccn2)c1OC	5.32%
COc1ccc(-c2c(C)oc3c(CN4CCCCC4C)c(O)ccc3c2=O)cc1 (stereo not drawn)	-16.6%
CCCNS(=O)(=O)c1ccc(OCC(=O)N2CCN(Cc3ccc4c(c3)OCO4)CC2)cc1	-32%

SMILES	hERG current change (%, negative = inhibition) at 10uM
CCOc1ccc2[nH]c(=O)c(CN(Cc3cccnc3)C(=O)Nc3ccccc3OC)cc2c1	-6.63%
CNC(=O)CN1C(=O)c2cccc3cccc1c23	10.3%
O=C(Nc1ccc(N2CCOCC2)c(Cl)c1)c1cccc(F)c1	-21.2%
O=C(Nc1nnc(-c2ccco2)o1)c1ccc(Cl)s1	8.23%
CC(NC(=O)c1cc2cc(Cl)ccc2oc1=N)c1ccccc1 (stereo not drawn)	7.55%
CS(=O)(=O)Nc1ccc(C(=O)Nc2ccccc2C(=O)NCc2ccco2)cc1	-69.2%
Cl.OCCNCc1cc(Br)ccc1OCc1ccccc1Cl	-74.9%
Cc1ccc(OCc2nnc(SCC(=O)Nc3sc(C)c(C)c3C#N)n2C)cc1	12.8%
COc1ccc(S(=O)(=O)Nc2cccc(F)c2C)cc1C(=O)N1CCOCC1	6.33%
CCOC(=O)C(CSCc1ccccc1)NC(=O)OC(C)(C)C (stereo not drawn)	-14.8%
C=CCOc1ccccc1CN1CCC(Oc2ccc(C(=O)N3CCCCC3)cc2)CC1	-57.6%
O=C(c1cc(C(=O)NCc2ccccc2)c(=O)n(Cc2ccccc2)c1)c1cc(Cl)ccc1O	-0.908%
COc1ccc(S(=O)(=O)N(C)C)cc1NC(=O)COC(=O)c1nc2nccc(C)n2n1	9.68%
CC(=O)N(Cc1cc(=O)[nH]c2ccccc12)c1cccc(C)c1	-8.96%
Cc1ccc(S(=O)(=O)/C(C#N)=C/c2c(N3CCOCC3)nc3c(C)cccn3c2=O)cc1	-56%
O=C(NCCCn1ccnc1)C(Cl)(Cl)Cl	-0.517%
CCn1c(CNC(=O)COc2ccc(C(C)C)cc2)nnc1SCC(=O)NC1CCCCC1C (stereo not drawn)	-16.8%
CC1=C(C)CC(C(=O)N2CCN(C/C=C/c3ccccc3)CC2)C(C(=O)O)C1 (stereo not drawn)	8.99%
O=C(c1ccc2ncsc2c1)N1CCCCC1	17.9%
CCCn1c(SCc2cc(=O)[nH]c3ccccc23)nc2c1c(=O)n(C)c(=O)n2C	-7.61%
CN1N=C(C(=O)N2CCc3c([nH]c4ccccc34)C2c2c(F)cccc2Cl)CCC1=O (stereo not drawn)	-97.3%
O=S(=O)(NCC1CCCO1)c1ccc(NS(=O)(=O)c2ccc(F)cc2)cc1 (stereo not drawn)	14.6%
CSc1nnc(-c2sc3cc(Cl)ccc3c2Cl)n1C	0.137%

SMILES	hERG current change (%, negative = inhibition) at 10uM
Cn1c(N)c(C(=O)CSc2nc3ccccc3c(=O)n2CCCN2CCOCC2)c(=O)n(C)c1=O	2.7%
Cc1cccn2c(=O)nc(SCC(=O)N3CCCC3)nc12	-22.6%
Cc1cc(NC(=O)/C=C/c2cccc(Cl)c2)n(-c2nc3ccccc3[nH]2)n1	-1.83%
CCCOc1ccc(N2C(=O)CC(N3CCN(c4nc5ccccc5s4)CC3)C2=O)cc1 (stereo not drawn)	8.46%
O=C(CCc1nnc2ccc(NCc3ccco3)nn12)N1CCN(c2ccc(F)cc2)CC1	-46.7%
COc1ccc(-c2cc(C(=O)N3CCCC3)c3ccccc3n2)cc1	-2.31%
Nc1c(-c2ccccc2)cnn1-c1cccc(Cl)c1	-12.3%
CCOc1ccc(NC(=O)CSc2nc3ccccc3c(=O)n2CCNC(C)=O)cc1	-6.93%
CCC(C(=O)NCCC1=CCCCC1)n1nc(C)c2c(C)n(-c3ccccc3)nc2c1=O (stereo not drawn)	-48.6%
CCOc1ccccc1N1CCN(C(=O)NCc2ccc(F)cc2)CC1	-9.29%
CCC(C)[C@H](NC(=O)OC(C)(C)C)C(=O)N/N=C/c1ccc2nccnc2c1 (stereo partly drawn)	-13.8%
N#CC1CCCc2c1[nH]c1ccc([N+](=O)[O-])cc21 (stereo not drawn)	12.5%
O=C(O)C(=O)O.O=S(=O)(c1cccc(C(F)(F)F)c1)N(CCCN1CCOCC1)Cc1cccs1	-51%
C1=C[C@@H]2CCN(Cc3ccccc3)Cc3cccc(c32)C1	-50.6%
CCOC(=O)Cn1nc(C)c(NC(=O)COc2ccc(C)c(C)c2)c1C	12.2%
O=C(Nc1ccc2oc(-c3cccnc3)nc2c1)c1ccco1	-33.2%
CCc1nnc(NC(=O)CCC(=O)NC2CCCCCC2)s1	3.71%
CC(=O)Nc1ccc(S(=O)(=O)NC2C3(C)CCC(C3)C2(C)C)cc1 (stereo not drawn)	16.9%
COc1cc(C(=O)NC(C)c2ccc(-n3ccnc3)cc2)cc(OC)c1C (stereo not drawn)	-72.9%
O=S(=O)(c1ccc(Cl)cc1)N1CCCN(c2ccc(C(F)(F)F)cn2)CC1	-23.3%
O=C(Nc1ccc(C(F)(F)F)cc1)c1cc(-c2cccnc2)nc2ccc(Br)cc12	-16.2%
